# Measured values as given in the supplement of paper PMC6555819.
# Experiments:
# Test in all cases: PBM binding z-score (relative to random genomic background probes); higher = stronger binding; sequences stand for … in GC…GCGATTGACAGCGTAGAATGAAGG
# [1] = test system: FXR:RXRa (NR concentration 270 nM, RXRa partner concentration 90 nM)
# Method in brief: (§1)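 Binding z-scores take random background probes as their reference. They come from custom Agilent 4×180K protein-binding microarrays incubated 1 h with ligand-free nuclear receptor dimers, with antibodies against each partner (one per run) detecting binding. Scanned fluorescence was regression-normalized.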
# [2] = test system: LXRa:RXRa (NR concentration 270 nM, RXRa partner concentration 90 nM)
# Method in brief: as §1
# [3] = test system: LXRa homodimer (NR concentration 270 nM)
# Method in brief: as §1
# [4] = test system: LXRb:RXRa (NR concentration 270 nM, RXRa partner concentration 90 nM)
# Method in brief: as §1
# [5] = test system: LXRb homodimer (NR concentration 270 nM)
# Method in brief: as §1
# [6] = test system: PPARa:RXRa (NR concentration 270 nM, RXRa partner concentration 90 nM)
# Method in brief: as §1
# [7] = test system: PPARg:RXRa (NR concentration 180 nM, RXRa partner concentration 90 nM)
# Method in brief: as §1
# [8] = test system: PPARg:RXRa 270nM:90nM, anti-RXR (NR concentration 270 nM, RXRa partner concentration 90 nM)
# Method in brief: as §1
# [9] = test system: PPARg:RXRa 30nM:10nM, anti-RXR (NR concentration 30 nM, RXRa partner concentration 10 nM)
# Method in brief: as §1
# [10] = test system: PPARg:RXRa 90nM:30nM, anti-RXR (NR concentration 90 nM, RXRa partner concentration 30 nM)
# Method in brief: as §1
# [11] = test system: PPARg:RXRa DBDmut IVT, anti-RXR (DBD mutation: RXRa K156A/R161A, NR concentration 270 nM, RXRa partner concentration 90 nM)
# Method in brief: as §1
# [12] = test system: PPARg:RXRa IVT, anti-PPARg (NR concentration 270 nM, RXRa partner concentration 90 nM)
# Method in brief: as §1
# [13] = test system: PPARg DBDmut:RXRa IVT, anti-PPARg (DBD mutation: PPARg1 K132A/R137A, NR concentration 270 nM, RXRa partner concentration 90 nM)
# Method in brief: as §1
# [14] = test system: PPARg DBDmut IVT, anti-PPARg (DBD mutation: PPARg1 K132A/R137A, NR concentration 270 nM)
# Method in brief: as §1
# [15] = test system: PPARg homodimer (NR concentration 180 nM)
# Method in brief: as §1
# [16] = test system: PXR:RXRa (NR concentration 270 nM, RXRa partner concentration 90 nM)
# Method in brief: as §1
# [17] = test system: PXR homodimer (NR concentration 270 nM)
# Method in brief: as §1
# [18] = test system: RARa:RXR (NR concentration 270 nM, RXRa partner concentration 90 nM)
# Method in brief: as §1
# [19] = test system: RARa homodimer (NR concentration 270 nM)
# Method in brief: as §1
# [20] = test system: RARb:RXRa (NR concentration 270 nM, RXRa partner concentration 90 nM)
# Method in brief: as §1
Sequence,PBM binding z-score [1],PBM binding z-score [2],PBM binding z-score [3],PBM binding z-score [4],PBM binding z-score [5],PBM binding z-score [6],PBM binding z-score [7],PBM binding z-score [8],PBM binding z-score [9],PBM binding z-score [10],PBM binding z-score [11],PBM binding z-score [12],PBM binding z-score [13],PBM binding z-score [14],PBM binding z-score [15],PBM binding z-score [16],PBM binding z-score [17],PBM binding z-score [18],PBM binding z-score [19],PBM binding z-score [20]
ACTAGGAGGCCAAGTTTGGGTCACTCAAACAAAG,0.516,0.308,-0.0463,0.967,-0.287,1.36,0.296,0.511,-0.488,-0.0404,1.22,1.95,-0.886,-1.06,1.15,1.22,0.347,1.83,0.176,2.43
CTACGAAGGTGAACAAGGTCGTTGATTACTATTC,1.63,1.54,0.18,1.91,-0.34,2.66,0.958,1.03,-0.0387,0.552,2.27,2.28,0.435,0.389,0.63,2.98,1.39,2.46,0.451,2.33
ATATGTAGCTTAGCTGGGGTCATTCAGACTAGGC,3.34,3.44,1.49,4.21,0.639,4.15,1.15,2.3,0.587,1.59,0.33,0.991,0.947,0.695,1.04,5.29,1.48,4.92,0.298,2.4
AATACAGGGTCATCGTATGCCAGAGTACGCACAG,7.33,5.98,1.87,4.34,1.25,5.64,6.62,5.86,2.88,4.57,2.86,4.36,4.37,2.02,2.61,4.31,0.464,5.23,0.493,4.21
TCTCGGAGGACATGAAGGTCAGAGCTTTCCAGAG,0.472,1.08,0.0663,1.15,-0.779,1.77,0.175,1.63,2.55,1.8,2.01,0.772,-0.736,-1.67,0.875,1.77,0.899,1.69,0.0257,2.63
CGTCCAAGGTCGGCAGGTCAGTGAAAGCGACGTG,1.48,0.7,-0.723,0.338,-1.39,1.95,-0.15,0.764,-0.459,-0.168,-0.305,0.214,-0.718,-1.66,0.288,1.23,-0.703,1.88,-0.686,3.17
CCTACTGGGCCCAAAAGGTCATTGATGCCGATAA,4.23,4.84,3.68,4.62,0.521,4.61,1.78,3.47,0.593,2.69,0.117,1.66,-0.622,-1.17,2.86,4.97,1.92,5.31,1.46,3.93
GCGACTGGGGCATCTGCAGGTTACCATAACTTAA,-0.256,0.365,-0.281,1.41,-0.198,1.53,0.863,1.01,-0.39,0.715,3.92,2.96,-0.0823,-0.117,0.207,0.314,-0.507,0.637,-1.22,0.859
TCATATAGGTAATACAGCTGAAAGTCGGCATCTA,0.752,0.674,-0.0282,0.475,0.431,1.14,0.839,2.26,3.95,3.15,4.01,1.94,0.896,1.18,1.1,0.684,-0.0774,0.947,0.987,0.188
TCTTGTAGATCAATAGAGGTTAAGAAGGTGCGCT,0.831,2.82,0.464,1.44,-0.193,2,0.18,1.52,2.75,1.95,1.45,0.982,-0.0465,0.519,0.274,2.12,-0.00143,1.94,0.262,0.921
TCGAGTAGGTGAGTCGGGGCATTCAGCCAACATA,-0.0608,-0.132,-0.66,0.164,-0.758,0.821,0.173,0.652,0.673,0.803,3.41,2.92,-0.294,-0.634,-0.137,-0.178,-0.0256,-0.138,-0.397,0.298
AGAAGGAGGTTATACGTAGATCAGGGAAGAAAGT,1.61,1.45,0.366,1.43,0.303,2.43,1.33,1.28,0.492,0.986,2.41,1.24,2.08,0.617,1.18,1,1.06,0.963,1.33,1.34
CCTTACGGGTCACGAGGTTATACCACGACGAGCG,6.99,4.85,0.42,4.37,-0.0941,6.07,6.94,6.43,3.65,5.65,4.05,5.31,1.4,2.59,3.29,4.71,0.172,6.09,0.951,4.45
TCTAGTTGGTCGAAGGTCACACACTCGAAATGCG,2.91,3.2,1.24,3.38,0.802,4.57,7.43,7.58,6.89,7.98,1.87,3.68,1.01,1.13,3.06,3.66,1.06,4.17,1.25,3.51
AGAACGAGGGCACGCTGAGTTGATAGCCGAGTAG,0.799,0.509,-0.574,0.154,-0.961,2.17,2.04,1.7,-0.0721,0.936,4.46,4.04,0.489,0.266,0.0307,1.21,-0.287,0.916,-0.217,2.42
